In the supplement of paper PMC11417369:
± gives the standard deviation of the averaged measurements. Whole data set: some 25,000 sequences, median “ln(normalized median fluorescence intensity)” near 8.6, cut for the highest 2% near 10. This is one part of a sample in which the highest values are shown more often than they occur.

What follows are sequences tested on PfAP2-EXP AP2 domain (GST-tagged) (assay: gcPBM binding intensity (ln(normalized median fluorescence intensity)); higher = stronger DNA binding).
How it was run: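 Binding intensity is defined as the maximum Masliner-normalised natural-log median intensity across replicate spots for either probe orientation. It was measured on an Agilent 4 × 180k array of primer-extended double-stranded 36-bp intergenic genomic probes and negative controls, to which GST-tagged P. falciparum DNA-binding domains made in E. coli were applied for 1 h in 1× PBS with 1% milk, 0.2 mg/ml BSA, 0.5% salmon testes DNA and 0.03% Triton X-100. Detection was by Alexa488 anti-GST antibody and scanning at 488 nm.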

| Sequence | gcPBM binding intensity (ln) |
| --- | --- |
| AAAAATTTTATATTCACACACATATATATATATATA [CACACA_site624] | 10.2 ± 0.42 |
| ATTCATTTTTTGGGGGGTACACCCTTTTAAACATTT [XGTACX_site4797] | 10.3 ± 0.48 |
| AAAACATTGTTTATGTGTACATAATTATATTTACAA [XGTACX_site6926] | 8.45 ± 0.39 |
| TATTTTATATTTCATTTGTTATTTTTCTTGGTTCTA [CACACA_negctrl_site33] | 8.63 ± 0.57 |
| TTATCATTTTAAATCACACACATATATATATATATA [CACACA_site2849] | 10.1 ± 0.49 |
| TATTGTTATGTCGTTATTAACTTTCTTTAATTAATT [CACACA_negctrl_site174] | 8.95 ± 0.29 |
| CATACACAGAAACACACACACATATATACATATATA [CACACA_site1094] | 8.59 ± 0.56 |
| AATACATACATATATACATGCATACATATAAATATA [TGCATGCA_site674] | 8.64 ± 0.35 |
| AAAAAAAGGTAAAATTGTACATACGCACAAAAATAT [XGTACX_site2887] | 8.73 ± 0.33 |
| TAATCAATTCAATATTGTACGATATTTACCTTTAAA [XGTACX_site4678] | 8.89 ± 0.42 |
| AATAAACATAAATAAAAATTATAAAATATATATATG [CACACA_negctrl_site1709] | 8.38 ± 0.32 |
| TCTTACGGATTCATTGTGCACATATATATATATATA [GTGCAC_site9896] | 10.2 ± 0.45 |
| AATAATTTTTTAAACACACACACATATATATATATA [CACACA_site95] | 10.1 ± 0.3 |
| GTAAGAAACAGACACACACACATATAAATATAAATA [CACACA_site6515] | 8.77 ± 0.64 |
| TTTTTTTTTTTTTTTTGTACATAAATTTTTATTAGA [XGTACX_site6409] | 8.17 ± 0.35 |
| TTCTGTCAATATGCTTGTACGAAATATTTCGTAATT [XGTACX_site3182] | 8.87 ± 0.4 |
| AATTTTAATTATATCACACATAATATATACCAAAAA [CACACA_site6011] | 8.51 ± 0.38 |
| TATATATATAAATACACACACACAAAAAAAAAAAAA [CACACA_site4930] | 8.6 ± 0.34 |
| TATTCCCCCAAACACACACACACACCCACATACCAC [CACACA_site2304] | 9.33 ± 0.23 |
| ATATATATATATATATGTACTAAGAATTCTTTAAAA [XGTACX_site8476] | 10.3 ± 0.16 |
| ACAAAAAAATGAAAAGAAAAAGATATACCCCAATAT [CACACA_negctrl_site509] | 8.99 ± 0.8 |
| CTTACATAAAATATCACACACATAAAAAAACAATAT [CACACA_site1901] | 8.87 ± 0.39 |

| Sequence | gcPBM binding intensity (ln) |
| --- | --- |
| ACTTTACAATATATATGTACATATTAATAAACATAT [XGTACX_site3689] | 8.74 ± 0.42 |
| TATATATAATTATAAGAACACACATATATATATATA [CACACA_site8786] | 10.2 ± 0.18 |
| TCTTTTAAACAGTACACACACACATCTATATTTATA [CACACA_site6559] | 8.755 ± 0.078 |
| TTTTTAATTTTTTGTTGTACATATAATATATTATTA [XGTACX_site4903] | 8.6 ± 0.27 |
| ATGAATATATATATTTGTACATATGTATATATATAT [XGTACX_site7527] | 9.71 ± 0.15 |
| TATGTATTTTTTAAGTGTACCTATATATATATATAT [XGTACX_site7934] | 10.2 ± 0.3 |
| ATATATGGAAAGAGTAGTACTATTATAGGGGTGTTA [XGTACX_site6785] | 8.95 ± 0.64 |
| TTACAAATATTATAATGTACCCATTTTTTTTGCCTT [XGTACX_site6612] | 8.47 ± 0.39 |
| CATACATACAGACACACACACATATATATATATATA [CACACA_site2920] | 10.1 ± 0.35 |
| ATATATTTTTACCATACACACATATAACAAATATAT [CACACA_site7706] | 8.75 ± 0.44 |
| ATAAAAAAAAAAAAAAAATATATATATATATATATA [XGTACX_negctrl_site424] | 10.2 ± 0.32 |
| CAAGAAAATTGACACACACACATATTTATATTTATA [CACACA_site7766] | 8.36 ± 0.48 |
| TTAAAAAAAATATAATGTACTTGTAGAATTATATTT [XGTACX_site6220] | 8.09 ± 0.26 |
| ATATACAGAAAAAATTAAAATAAATATGCAAAACAA [CACACA_negctrl_site704] | 8.86 ± 0.32 |
| TATAATATATACAAATGTACATATATATATATATAT [XGTACX_site4559] | 10.2 ± 0.42 |
| ATCCATCTTTTAATTTGTACTTATTCTTTTTTCTTT [XGTACX_site5299] | 9 ± 0.67 |
| TTTATTTAAAAAATAAAAAAAAAAAAAAAAAAAAAA [CACACA_negctrl_site1670] | 7.82 ± 0.38 |
| TAATTTTTTAAACACACACACATATATATATATATA [CACACA_site4230] | 10.2 ± 0.3 |
| TATTTTGTATTCATTTGTCACATATAATAGATAGGA [TGCATGCA_negctrl_site9] | 8.69 ± 0.32 |
| AATAAATAAATAAGTACACACATATAAATATAAATA [CACACA_site6271] | 8.69 ± 0.27 |
| AATAAATTACTATGTACACACATAAGAGTATAAATA [CACACA_site6940] | 8.56 ± 0.32 |
| TATTAAAATATTTATACACACATAATTTTGATAAAT [CACACA_site4486] | 8.19 ± 0.43 |
